# Source: PubChem BioAssay (NCATS)
# Several values for one entry are separate records, joined by “and”; a condition that tells them apart may be missing. Equal entries are not always repeated. Results filed as inconclusive are left out. A number with no mark means an inactive call. Activity calls are given as the source filed them. Calls come from the whole dose curve; as a rule, active = well fitted inhibition curve with a large enough effect; inconclusive = small, poorly fitted or top-dose-only effect; inactive = flat fitted curve, though single readings scatter. Where a SMILES comes first, the peptide text is derived from it. The star is where a group is joined. AFC = O=c1cc(C(F)(F)F)c2ccc(N*)cc2o1
# Tested on: CRL-7250
# Experiment: Cytotoxic Profiling of Annotated Libraries Using Quantitative High-Throughput Screening (AID 1296008); note: nearly all actives have a fitted effect of over 60% in size
# Details: Five cell lines viability, CellTiter-Glo ATP luminescence, 48-72 h; max response: active compounds read low
# Method in brief: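 Compounds were pin-transferred onto cells and incubated 48 or 72 hr at 37 degree Celsius, 95% humidity. CellTiter-Glo was added, plates sat 10 min at room temperature, then ATP-coupled luminescence was imaged as the viability read-out.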
# % is set by controls: 0 for no effect and ±100 for the full control effect.
SMILES,max response,outcome
C=CCc1ccc(O[C@@H]2O[C@H](CO)[C@@H](O)[C@H](O)[C@H]2O)c(OC)c1,-5.9%,–
Cc1cc(C)cc(NC(=O)Cc2ccc(OC(C)(C)C(=O)O)cc2)c1,0.247%,–
CC1(CCC(=O)O)C(=O)C=CC23CC4CC(OC4(C)C2O)C13 (centres undefined),3.62%,–
COc1ccc2c(c1)O[C@H](O[C@@H]1O[C@H](CO)[C@@H](O)[C@H](O)[C@H]1O)C(=O)N2,–,inactive
Cc1nn(C)c(COc2ccc(N3CCN(S(=O)(=O)N(C)C)CC3)cc2)c1-c1cccc2c(CCCOc3cccc4ccccc34)c(C(=O)O)n(CCN3CCOCC3)c12,-5.39% and -9.48%,–
CC(C)(O)C1=CCC23COC(C2)C(O)(C(=O)O)CCC13 (centres undefined),–,inactive
COC(=O)[C@H](CC1C=NC=N1)NCC12CC3CC(CC(C3)C1)C2 (some centres undefined),-3.43%,–
COc1ccccc1[C@@H]1C2=C(CC(C)(C)CC2=O)Nc2n[nH]c(C(F)(F)F)c21,3.92%,–
COc1cc(/C=C/CO)ccc1O[C@@H]1O[C@H](CO)[C@@H](O)[C@H](O)[C@H]1O,-3.79%,–
CC(=O)O[C@@H]1[C@H]2[C@@H](OC(=O)c3ccccc3)[C@@H](C)C[C@]2(O)[C@H](OC(C)=O)[C@@]2(C)[C@@H]3CC(C)(C)C(=O)[C@]3(OC(C)=O)C[C@@]12C,–,inactive
CC1(C)C(=O)N2c3ccccc3[C@]3(CC(n4cnc5ccccc5c4=O)C(=O)O3)[C@H]2N1O (some centres undefined),–,inactive
CC(O)(CC(=O)O)CC(=O)O[C@@H]1[C@@H](O)[C@H](OCCc2ccccc2)O[C@H](CO)[C@H]1O (some centres undefined),-0.691%,–
O=C(/C=C/c1ccc(O)cc1)OCC1=CC2OC(=O)C3=CO[C@@H](O[C@@H]4O[C@H](CO)[C@@H](O)[C@H](O)[C@H]4O)[C@H]1[C@@H]32 (some centres undefined),-2.07%,–
C[C@H]1[C@H](C)CC[C@]2(C(=O)O)CC[C@]3(C)C(=CC[C@@H]4[C@@]5(C)C[C@@H](O)[C@H](O)[C@@](C)(CO)[C@@H]5CC[C@]43C)[C@H]12,0.188%,–
CCOc1ccc(C(Nc2ccccn2)c2ccc3ccc(C)nc3c2O)cc1C (centres undefined),–,inactive
CC(=O)N[C@@H](CC(C)C)C(=O)N[C@@H](CCC(=O)O)C(=O)N[C@@H](CCC(=O)O)C(=O)N[C@@H](CC(=O)O)C(=O)Nc1ccc2c(C(F)(F)F)cc(=O)oc2c1 (Ac-LEED-{AFC}),-4.37%,–
O=C1CC(c2ccc([N+](=O)[O-])cc2)=NN1c1ccccc1,–,inactive
OCC1=CC[C@@H]2C=CO[C@@H](O[C@@H]3O[C@H](CO)[C@@H](O)[C@H](O)[C@H]3O)[C@H]12,–,inactive
C[C@@H]1CCC2C(C)(C)[C@H](O)CC[C@]2(C)[C@@]12Cc1c(O)cc3c(c1O2)CN(CCO)C3=O (some centres undefined),-2.75%,–
CC(C)CNC(=O)/C=C/CCCCc1ccc2c(c1)OCO2,-4.34%,–
COC1CC(OC2CCC3(C)C(=CCC4C3CCC3(C)C(C(C)O)CCC43O)C2)OC(C)C1OC1OC(C)C(OC2OC(COC3OC(COC4OC(CO)C(O)C(O)C4O)C(O)C(O)C3O)C(O)C(O)C2O)C(OC)C1O (centres undefined),-10.5%,–
CC(C)(C)c1cc(CN2CCN(CC(O)c3ccc(Cl)cc3)CC2)cc(C(C)(C)C)c1O (centres undefined),-1.02%,–
O=C(O)C[C@@H](NC(=O)c1cc(-c2ccc(-c3ccncc3)cc2)cs1)c1ccccc1,1.97%,–
CC(=O)[C@@H]1CC[C@]2(C(=O)O)CC[C@]3(C)C(CCC4[C@@]5(C)CC[C@H](O)C(C)(C)C5CC[C@]43C)C12 (some centres undefined),–,inactive
CCOc1nc2cccc(C(=O)O)c2n1Cc1ccc(-c2ccccc2-c2noc(=O)[nH]2)cc1,4.39%,–
O=C(O)c1cnn(-c2nc3cc(OC(F)(F)F)c(Cl)cc3[nH]2)c1,-25.2%,–
Cc1cc(Nc2ncc(Cl)c(Nc3ccccc3S(=O)(=O)C(C)C)n2)c(OC(C)C)cc1C1CCNCC1,-10.6%,–
COc1cc(C2Oc3c(OC)cc(CCCO[C@@H]4O[C@H](CO)[C@@H](O)[C@H](O)[C@H]4O)cc3C2CO)ccc1O (some centres undefined),-0.0218%,–
COc1ccc(/C=C/C(=O)O[C@H]2[C@@H]3C=CO[C@@H](O[C@@H]4O[C@H](CO)[C@@H](O)[C@H](O)[C@H]4O)[C@@H]3[C@@]3(CO)O[C@@H]23)cc1O,–,inactive
